Cycloheximide cs = counter-screen for Shiga toxin inhibitors: cycloheximide protein synthesis inhibition; cell reporter, cycloheximide protein synthesis inhibition counterscreen; max response, %; 12% of 300,000 active; AID 2314; in the data active = max response mostly above about 13%, no sharp cut-off; inactive = mostly below about 14%; note: read at 38.3 µM for the half of the compounds with a filed dose; 0% is about no effect
Vaccinia mCherry = inhibitors of vaccinia virus infection (mCherry reporter signal); Vaccinia virus mCherry reporter infection, fluorescence; Potency, µM (series often up to 36.5 µM), for inactives: top-dose activity change, negative = inhibition, actives largely listed as inhibitors; 0.63% of 310,000 active; AID 720579; calls by dose curve; tested in A549 cells; note: potency is the fitted concentration of half-maximal effect; % is set by controls: 0 for no effect and ±100 for the full control effect; nearly all actives have a fitted effect of over 35% in size
LASV entry inh = inhibitors of Lassa virus binding or cell entry. Potency, µM (top dose mostly 37.9 µM), for inactives: top-dose activity change, negative = inhibition, most hits filed as inhibitors. 1.2% of 300,000 active. Lassa virus pseudotype entry inhibition, cell reporter; calls by dose curve; tested in HEK293 cells; note: potency is the fitted concentration of half-maximal effect; % is set by controls: 0 for no effect and ±100 for the full control effect; nearly all actives have a fitted effect of over 50% in size
Marburg entry inh = Marburg virus entry inhibition; Potency, µM (series often up to 37.8 µM), inactives show at the highest dose activity change, negative = inhibition, hits mostly inhibitors; Marburg virus pseudotyped entry inhibition, cell reporter; 1.8% of 300,000 active; calls by dose curve; tested in HEK293 cells; note: potency is the fitted concentration of half-maximal effect; % is set by controls: 0 for no effect and ±100 for the full control effect
VACV Venus inh = inhibitors of vaccinia virus (Venus reporter). 0.46% of 330,000 active. Vaccinia virus Venus reporter expression, fluorescence. Potency, µM (titrated, usually from 36.5 µM), for inactives: at the highest dose activity change, negative = inhibition, most hits filed as inhibitors; calls by dose curve; tested in A549 cells; note: potency is the fitted concentration of half-maximal effect; % is set by controls: 0 for no effect and ±100 for the full control effect; nearly all actives have a fitted effect of over 30% in size
Shiga inhibitor = blocks Shiga toxin action in Vero cells; Vero cells, Shiga toxin protein synthesis inhibition reporter; inhibition, % at 38.7 µM; 9.2% of 290,000 active; AID 2315; in the data active = inhibition mostly above about 28%, no sharp cut-off; inactive = mostly below about 43%; note: 0% is about no effect
* hit, by the source's call; i = inactive; u = inconclusive; x = no result given; [ ] = another dose, or the depositor's remark. This is one part of a sample in which hits are shown more often than they occur.

SMILES	Cycloheximide cs	Vaccinia mCherry	LASV entry inh	Marburg entry inh	VACV Venus inh	Shiga inhibitor
O=C(Nc1sc2c(c1-c1nc3ccccc3[nH]1)CCCC2)C1CCCC1	21.3*	-28.6%	10.5%	-11.5%	-21.7%	16.9
CC(=O)N/C(N)=N/c1nc(=O)c2ccccc2s1	35.0*	x	x	x	x	54.7*
CN(C)S(=O)(=O)c1ccc(NC(=O)c2ccc(Br)o2)cc1	27.7	x	u	0.8%	x	-3.6
CCN(C(=O)c1cnc(N2CCOCC2)c2ccccc12)c1cc(C)ccc1C	x	-14.1%	5.01µM*	x	-3.0%	x
CC1=C(C(N)=O)C(c2ccc(C(C)C)cc2)n2nc(SCc3ccccc3)nc2N1 (centres undefined)	x	4.3%	u	26.2%[46.1 µM]	6.6%	x
Cc1cc(C)n(-c2nc3ccccc3c(=O)n2OCc2ccc(Cl)cc2)n1	1.3	x	-10.1%	-16.4%	x	11.3
CCc1ccccc1NC(=O)CSc1ccsc1[N+](=O)[O-]	4.0	i	15.6%	-0.5%	-6.8%	10.5
Cc1ccc(NC(=O)CN2C(=O)COc3ccc(S(=O)(=O)Nc4ccccc4)cc32)c(C)c1	x	-19.9%	-6.6%[46.1 µM]	x	-3.0%	x
CC(C)C/C(=N/O)c1cn(C)c2ccccc12	16.8	-16.8%	1.12µM*	u	-14.0%	13.9
Cc1ccccc1C(=O)NC(=S)Nc1ccccc1C(=O)O	10.3	i	16.5%[46.1 µM]	10.7%[46.1 µM]	-13.9%	15.1
Cc1ccc(NC(=O)C(C)NC(=O)OCc2ccccc2)cc1C (centres undefined)	1.6	u	0.5%	-8.7%[46.1 µM]	-7.9%	-7.1
OCc1cn(-c2ccccc2)nc1-c1cc2ccccc2o1	55.4*	x	x	x	x	100.3*
Cc1ccc(N=C2NC(=O)/C(=C\c3ccco3)S2)cc1	28.3*	-15.7%	u	7.1%	-3.9%	45.9*
COc1ccc2cc(-c3c(-c4ccncc4)nc(-c4ccc(S(C)(=O)=O)cc4C)n3C)ccc2c1	x	x	7.91µM*	x	x	x
O=C(CSc1nc2c(sc3ccccc32)c(=O)n1CCCN1CCOCC1)NC1CCCC1	1.5	x	-3.2%	8.2µM*	x	-8.6
O=[N+]([O-])c1ccccc1N=Nc1ccc(O)cc1O	x	i	-7.5%	5.4%	-17.7%	x
CN(C(=O)COC(=O)c1sc2ccccc2c1Cl)C1CCCCC1	17.3	-21.0%	11.8%	u	-21.5%	54.7*
O=C(CCc1nnc2n(Cc3ccc(Cl)cc3)c(=O)c3ccccc3n12)NCCCN1CCOCC1	-5.9	x	x	x	x	-5.6
O=C(O)CSc1nnc(Cc2cccc3ccccc23)n1-c1cc(C(F)(F)F)cc(C(F)(F)F)c1	-1.7	x	x	x	x	-3.6
CC(C)CNC(=S)N1CCC(C(=O)c2ccc(Cl)cc2)CC1	x	u	x	x	-27.3%	x
Cc1c(C(=S)Nc2ccccc2)cnn1-c1ccccc1	35.2*	-1.8%	1.5%	-8.6%	-18.8%	37.0
CCOc1ccc(C2Sc3ccccc3NC3=C2C(=O)OC3)cc1 (centres undefined)	22.9*	i	-9.1%	13.2%	-20.9%	27.0
CC(=O)c1cccc(NC(=S)NC(=O)c2ccccc2Cl)c1	21.2*	-10.7%	-0.3%	5.6%	0.1%	83.3*
Cc1nc2c3cnn(-c4ccccc4)c3ncn2n1	21.2*	-28.1%	13.3%	19.2%	-12.0%	34.3*
O=C(COc1ccc(S(=O)(=O)N2CCCC2)cc1)NCC1CCCO1 (centres undefined)	0.9	i	-15.1%	-14.3%[46.1 µM]	2.7%	8.2
SMILES	Cycloheximide cs	Vaccinia mCherry	LASV entry inh	Marburg entry inh	VACV Venus inh	Shiga inhibitor
Cc1ccc2[nH]c(-c3cccc(N)c3)cc2c1	30.3*	-10.5%	-0.9%	u	-23.4%	97.4*
CCCNC(=O)c1noc2c1CCc1cc(OC)ccc1-2	48.2*	-2.6%	x	x	1.0%	70.9*
CCOC(=O)c1sc(=NC(=O)C2CC2)n(C)c1C	18.8	-3.6%	-11.2%	-0.8%[46.1 µM]	-7.7%	12.8
CCOc1ccc(NC(=O)C2CCCN(c3nn4cc(-c5ccc(OC)cc5)nc4s3)C2)cc1 (centres undefined)	x	-28.9%	7.0%[46.1 µM]	x	-27.0%	x
N#Cc1c(N2CCOCC2)nsc1-c1ccc(C(F)(F)F)cc1	28.6*	-11.9%	u	u	-18.6%	43.2
CCCCCCN1C(=O)CC[C@@]23C1=NC(C(=O)OC)=C(C(=O)OC)[C@@H]2N(Cc1ccccc1)c1ccccc13	x	x	x	-28.3%[14.2 µM]	x	x
CCOC(=O)C1CCN(c2ncnc3c2c(-c2ccccc2)cn3-c2ccc(C)c(Cl)c2)CC1	x	-5.6%	u	x	-4.4%	x
CC(=O)Nc1ccc(NC(=O)C(C)OC(=O)/C=C/c2cn(-c3ccccc3)nc2-c2cccnc2)cc1 (centres undefined)	-2.0	12.6µM*	u	u	u	-3.9
CC(C)Cn1c(O)c(/C=C2\C=NN=C2c2ccccc2)sc1=S	-3.9	u	12.6µM*	u	u	-7.9
Cc1cc(NC(=O)OC2CCCCC2)ccc1[N+](=O)[O-]	54.6*	-21.2%	u	10µM*	7.9%	122.7*
COc1cccc(-c2sc3ccccc3c2-c2ccc(OCCN(C)C)cc2)c1	x	14.1µM*	x	x	u	x
O=[N+]([O-])c1ccc(-c2nc(NCc3cccnc3)c3ccccc3n2)cc1	23.4*	x	x	x	x	53.2*
COc1cccc(Nc2nc3cc(OC)ccc3cc2C#N)c1	-3.1	-17.6%	2.8%[46.1 µM]	5.7%[46.1 µM]	-16.0%	-9.3
Nc1nc(SCc2ccc3c(c2)OCCO3)n[nH]1	21.2	-14.1%	u	14.1%[46.1 µM]	-7.9%	71.2*
CN(CCO)C(=O)c1cn(C2CCCN(Cc3ccc(C(F)(F)F)cc3)C2)nn1 (centres undefined)	x	-7.8%	x	x	-2.5%	x
O=C(Nc1cccnc1Cl)c1cccnc1Cl	-3.6	-13.8%	u	7.6%	4.9%	-11.1
CCn1c(SCC(=O)N2CCCCCC2)nc2ccccc2c1=O	-1.6	-17.5%	u	u	-13.3%	-3.6
O=C(Nc1cccc(-c2cn3cccnc3n2)c1)c1ccc(Br)o1	2.0	-13.1%	15.7%	-3.3%	-8.6%	-4.5
COc1ccc(NC(=O)N(C)C[C@@H]2Oc3cc(Br)ccc3S(=O)(=O)N([C@H](C)CO)C[C@H]2C)cc1	x	i	x	x	-17.5%	x
Cc1ccc(Sc2ccccc2CN(C)C)c(N)c1	25.4*	x	x	x	x	30.7
CC(=O)c1cccc(NC(=O)CSc2nc(=O)n(Cc3ccco3)c3c2CCC3)c1	x	-18.9%	u	x	-11.7%	x
O=C(CCN1CCN(CCO)CC1)Nc1ccccc1	-1.3	x	x	x	x	21.1
CN(C(=O)COc1ccccc1C(=O)NCCOc1ccccc1)c1ccccc1	-3.0	u	11.2µM*	u	11.2µM*	-9.7
CCC(=O)c1cc(F)c(N2CCN(C(=O)c3ccco3)CC2)cc1C	24.2*	i	x	x	-11.3%	45.2*
C=CCC[C@H](Cc1ccc(F)cc1)C(=O)OC[C@@H](Cc1c[nH]c2ccccc12)NC(=O)[C@H](CC=C)CC(=O)N(CCO)Cc1ccccc1	x	u	x	x	10µM*	x
Cc1cccc(N2CCN(C(=O)CCC(=O)N3CC(C)Oc4ccc(C)cc43)CC2C)c1 (centres undefined)	-2.1	u	x	x	u	4.4
Cc1c(C(=O)/C=C/N(C)C)nnn1-c1ccc(Cl)cc1Cl	13.5	7.8%	-0.8%[46.1 µM]	7.8%[46.1 µM]	-0.8%	57.6*
Fc1ccccc1-c1nc(-c2ccc(Br)o2)no1	56.9*	x	x	x	x	85.1*
CCOCCCNC(=O)Nc1cc(C(=O)NCc2ccc(C(C)C)cc2)ccc1N1CCCC1	x	-21.7%	u	x	-25.4%	x
